Experimental data reported in ChEMBL document CHEMBL4513216, “Probing the Open Global Health Chemical Diversity Library for Multistage-Active Starting Points for Next-Generation Antimalarials” (ACS Infect Dis, 2020).
The campaign covered roughly 69,000 compounds. About 8,600 (12%) showed an effect of 50% or more. This excerpt belongs to a sample that is enriched for strong results.

Tested on: Plasmodium berghei
Experiment: Screen against P. berghei liver stage (PbLuc), transformed with Luciferase, at 10uM
Format: functional, HepG2
Conditions: tested at 10 uM

| SMILES | INHIBITION |
| --- | --- |
| COCc1nn(C(C)C)c2c1CCN(Cc1ccsc1)C2 | -21.1% |
| CN1C(=O)CCc2cc(NC(=O)C3CC(=O)N(CC4CC4)C3)ccc21 (stereo not given) | -5.57% |
| Cc1nc(CC(=O)NS(=O)(=O)c2cccc3cnccc23)cs1 | 6.33% |
| COc1ccccc1CNC(Cc1cccs1)c1nc(C)c(C)s1 (stereo not given) | 55.6% |
| COCC(=O)N(C)Cc1nc(N2CCCC2)ncc1-c1ccncc1 | 52% |
| COc1ccc(C2=CCN(C(=O)CN(C)Cc3ccoc3)CC2)cc1 | 53.5% |
| Cc1noc(C)c1CN1CCCC2(CCN(CC3CCCC3)C2)C1 (stereo not given) | 49.4% |
| Cc1ncn(-c2cc(N3CCN(S(C)(=O)=O)CC3)ncn2)c1C | 51.5% |
| Cc1ccccc1C(C)NC(=O)CSCC#N (stereo not given) | 31.9% |
| CC(O)C1CCN(C(=O)CCOc2ccccc2F)CC1 (stereo not given) | -17.8% |
| O=C(NCCn1ccnc1-c1cc2n(n1)CCCNC2)c1ccncc1 | 32% |
| CNC(=O)[C@H]1C[C@H]2CN(Cc3ccc(C)cc3)C[C@@H]1O2 | 9.65% |
| Cc1cccc(CN2C(=O)CC[C@@H]3[C@H]2CCN3CC2CCOCC2)n1 | 38.1% |
| Cc1nc(CN2CCc3cc(C(=O)O)c(N(C)C)nc3CC2)cs1 | 19.4% |
| COc1ccccc1OCCCN1C(=O)CCNC1=O | -88.2% |
| Cc1cc(N2CCC(Cc3ccccc3)CC2)nc(-c2ccncc2)n1 | 71.3% |
| COc1ccc(C)cc1CN(C)CCCNS(C)(=O)=O | 23% |
| COCCN1CCCc2sc(C(=O)Nc3ccc(C)nc3)nc21 | 16.9% |
| CCc1nc(CN2CCN(C(=O)c3cc(C)no3)CC2)cs1 | -35.7% |
| CC(Nc1nccc(CCC(F)(F)F)n1)c1nc(-c2ccccn2)no1 (stereo not given) | 21.2% |
| COc1ccc(C(C)NCCC(N)=O)cc1F (stereo not given) | 49.4% |
| O=C(c1ccoc1)N1CCC2(CC1)C(=O)N(CC1CC1)c1ccccc12 | 29.7% |
| CCn1cc(S(=O)(=O)N2CCCC3(CC=CNC3=O)C2)c(C)n1 (stereo not given) | -42.9% |
| CC(C)N1CCC(Cc2cncc(-c3ccccc3C(=O)O)n2)C1 (stereo not given) | 15.9% |
| O=C(Cc1cccnc1)N1CCC(OCc2ccccc2)CC1 | 7.84% |

| SMILES | INHIBITION |
| --- | --- |
| COc1cc(CNCCn2cccn2)c2c(c1)CC(C)O2 (stereo not given) | 75.2% |
| CN(C)C(=O)c1sc2ncccc2c1C1CNCCO1 (stereo not given) | 12.8% |
| CC1=Nc2c(c(=O)[nH]n2C2CCCCC2)C(c2cccnc2)S1 (stereo not given) | 14.2% |
| CCC1COCCN1C(=O)NCc1nccn1CC(C)C (stereo not given) | 8.59% |
| CCNC(=O)NC(=O)CNC1(c2noc(C)n2)CCCC1 | 43.8% |
| COCC(=O)NC1CC2(CCN(CC3CC3)CC2)Oc2ccccc21 (stereo not given) | -2.35% |
| COc1cccc(S(=O)(=O)CCN2CCN(CC(F)F)CC2)c1 | 28.2% |
| Cc1occc1C(=O)N1C[C@@H]2OCCN(c3ncccn3)[C@@H]2C1 | 11.5% |
| CC(C)C(=O)NC1CCCN(C(=O)c2cc3ccccc3cc2O)C1 (stereo not given) | -13.3% |
| CNC(=O)[C@@H]1C[C@H]2CN(Cc3c(C)noc3C)C[C@H]2N1C(C)C | 83.8% |
| CNc1nc(CNC(=O)Nc2cccc(C)c2Cl)cs1 | -25.15% |
| O=C(NCCCN1CCOCC1)c1cc(-c2ccccc2)[nH]n1 | -14.3% |
| O=C(O)CCC(=O)Nc1nn(Cc2ccccc2Cl)cc1Cl | 19.3% |
| CC[C@H]1N(C)CCC[C@]12CCC(=O)N2Cc1ccncc1 | 43.2% |
| CC(=O)NCC1CCN(C(=O)NCCc2ccc(Cl)s2)CC1 | 13.3% |
| c1ncn(CC2CN(Cc3csc(C4CCCC4)n3)CCO2)n1 (stereo not given) | 58.3% |
| Cc1nnc(NCc2ccccc2Cl)c(C#N)c1C | 49.9% |
| COc1ccc2[nH]cc(-c3ccnc(NC4CCCC4)n3)c2c1 | 90.1% |
| O=C(CCC(=O)N1CCNC(=O)C1c1cccc(F)c1)NC1CCCC1 (stereo not given) | 55.5% |
| CNC(=O)c1ccc(OC)c(NCc2noc(-c3ccsc3)n2)c1 | -48.5% |
| CSCCC(Nc1nc(C)cc(C)n1)C(=O)NC1CCCC1 (stereo not given) | 36.8% |
| O=C(c1cc[nH]n1)N1CCC(c2cc(Nc3ccccn3)n[nH]2)CC1 | -3.31% |
| Cc1cc(-c2nn3c(C4CC4)nnc3s2)on1 | -6.47% |
| CC1CN(CC(=O)NCCc2ccccc2)CCN1c1nccs1 (stereo not given) | 33.7% |
| Cc1nc(O)c2nnn(C[C@H]3CCCN3C(=O)C3CCCC3)c2n1 | 30.4% |

| SMILES | INHIBITION |
| --- | --- |
| Cc1ccc(N2CCCC(NCc3ccsc3)C2)nn1 (stereo not given) | 5.44% |
| CS(=O)(=O)c1cnc(CC2CC2)nc1C1CCCNC1 (stereo not given) | 41.7% |
| CN(Cc1ccc(-n2cccn2)cc1)c1nc(N)nc2c1CCNCC2 | 45% |
| COc1cc(N2C[C@@H]3COC[C@]3(COc3cccnc3)C2)ncn1 | 42.1% |
| COc1ccc(Br)c(C(=O)NCC2CCN(S(=O)(=O)C3CC3)CC2)c1 | 38.5% |
| CCc1nc(CN(C(C)=O)C2CCN(CCc3ccncc3)C2)no1 (stereo not given) | 66.7% |
| Cc1ccc(Nc2ncnc3c2CCN(CC2CCOC2)CC3)cc1 (stereo not given) | 29.8% |
| Cc1ccc(S(=O)(=O)N(C)c2ccsc2C(=O)NCC(C)C)cc1 | 28.4% |
| Fc1ccccc1Oc1nccnc1C1CCN(C2CCOCC2)CC1 | 25.8% |
| O=C(Cn1cccn1)N(CCO)CCSc1ccc(Cl)cc1 | 24.7% |
| CC(=O)N1CCCN(C(=O)c2ccc(=O)n(C)c2)c2ccccc21 | 62.6% |
| COC[C@@H]1CN(C)C(=O)[C@@H]2CCN(Cc3ccco3)CC[C@H]12 | 54.1% |
| Cn1cnc2c1C(COCC1CCOCC1)CN(C1CCOCC1)C2 (stereo not given) | -0.569% |
| CC(=O)N(CCc1nc(-c2cc(C(N)=O)oc2C)cs1)C(C)C | 74% |
| O=C(c1ccccc1F)N1CCCC1Cn1c(=O)oc2ccccc21 (stereo not given) | -1.4% |
| O=C(NCc1ccc(OCC2CC2)nc1)c1c(F)cccc1F | -26.8% |
| CC(C)CNC(=O)c1nc2c(s1)CCN(C(=O)c1cccnc1)CC2 | -47.5% |
| COCCNC(=O)c1cc(S(=O)(=O)N2CCCCC2)cs1 | -4.86% |
| COc1ccc2c(ccn2CC(=O)NC[C@@H]2CCCN3CCCC[C@H]23)c1 | 54.8% |
| COCCN1CC(O)CN(C(=O)c2ccc(SC)cc2)CC1=O (stereo not given) | 29% |
| CN(C)CCN1CCC2(CCN(C(=O)c3ccncc3)CC2)C1=O | 13.7% |
| Clc1ccc(COCC2CCN(Cc3ccccn3)CC2)cc1 | 62.3% |
| O=C(CCc1ccc(Cl)cc1)N[C@@H]1CC[C@@H](O)[C@@H]1O | 45.75% |
| CCn1cc(CN2CCCN(C(=O)CCc3ccncc3)CC2)cn1 | 31% |
| CN(Cc1cccc(-n2cccn2)c1)Cc1c[nH]cn1 | 35.05% |
